Compound activity from PubChem.
DT40 TDP1 no CPT: qHTS for Inhibitors of human tyrosyl-DNA phosphodiesterase 1 (TDP1): qHTS in cells in absence of CPT; Potency, µM (highest dose often 46.2 µM), hits mostly inhibitors; DT40 Tdp1-/- hTDP1 cells, no CPT, ATP luminescence, 48 h; AID 686978, 2013; hit rate 15% among 420,000; also: nearly all actives have a fitted effect of over 55% in size
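Cells were dispensed at 400 per well, compounds added by pin tool, plates incubated ≥48 hr at 37 °C, then CellTiter-Glo added for 30 min at room temperature before luminescence reading. Line: DT40 Tdp1-/- complemented with hTDP1; camptothecin omitted.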
uPA generation: qHTS for Inhibitors of Cell Surface uPA Generation | cell surface uPA generation assay, qHTS | Potency, µM (series often up to 38.3 µM), usual class: inhibitors | hit rate 0.31% among 330,000; active = well fitted inhibition curve with a large enough effect; inconclusive = small, poorly fitted or top-dose-only effect; inactive = no such curve, though single readings can be large or run the other way; tested in mouse RAW 264.7 cells; also: nearly all actives have a fitted effect of over 55% in size
TDP1 inh: qHTS Assay for Inhibitors of Tyrosyl-DNA Phosphodiesterase (TDP1); Tyrosyl-DNA phosphodiesterase 1 (Homo sapiens), Q9NUW8; recombinant TDP1, AlphaScreen DNA substrate cleavage; hit rate 0.28% among 350,000; Potency, µM (titrated, usually from 130 µM), actives largely listed as inhibitors; AID 485290, 2010; also: nearly all actives have a fitted effect of over 40% in size
Target sequence (Q9NUW8 whole entry, looked up): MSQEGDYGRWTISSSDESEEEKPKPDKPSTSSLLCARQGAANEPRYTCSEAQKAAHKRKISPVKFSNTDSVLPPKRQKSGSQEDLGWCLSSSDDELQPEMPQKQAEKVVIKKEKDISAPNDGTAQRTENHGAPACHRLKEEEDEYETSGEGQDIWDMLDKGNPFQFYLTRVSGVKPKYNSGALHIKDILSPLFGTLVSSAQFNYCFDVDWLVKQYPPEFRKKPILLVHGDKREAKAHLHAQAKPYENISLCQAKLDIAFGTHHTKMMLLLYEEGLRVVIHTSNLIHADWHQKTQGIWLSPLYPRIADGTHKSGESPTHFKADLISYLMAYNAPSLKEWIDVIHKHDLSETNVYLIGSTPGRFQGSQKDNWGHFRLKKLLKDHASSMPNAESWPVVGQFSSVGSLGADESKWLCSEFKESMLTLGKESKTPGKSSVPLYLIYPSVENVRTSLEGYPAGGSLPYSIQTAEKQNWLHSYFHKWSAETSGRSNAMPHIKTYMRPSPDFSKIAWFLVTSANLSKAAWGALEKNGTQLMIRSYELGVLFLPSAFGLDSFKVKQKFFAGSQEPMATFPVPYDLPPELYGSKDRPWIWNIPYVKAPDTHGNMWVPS
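Tdp1 1 nM final; 15 min RT w/ cpd; substrate 15 nM, 5 min; beads 10 ug/ml, 10 min; AlphaScreen read. Neg ctrl: no enzyme.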
TDP1 cell CPT: qHTS for Inhibitors of human tyrosyl-DNA phosphodiesterase 1 (TDP1): qHTS in cells in presence of CPT. chicken DT40 Tdp1-/-;hTDP1 cells + 20 nM CPT, ATP luminescence, 48 h. Potency, µM (top dose mostly 46.2 µM), usual class: inhibitors. hit rate 12% among 420,000; also: nearly all actives have a fitted effect of over 55% in size
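Cell growth measured by CellTiter-Glo luminescence after a minimum 48 h, 37 C compound exposure with 20 nM CPT in Tdp1-knockout DT40 cells stably expressing hTDP1, seeded 400/well; qHTS titration format.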
miR-21 act: qHTS Assay for Modulators of miRNAs and/orActivators of miR-21; Potency, µM (doses to about 38.3 µM), usual class: activators; HeLa miR-21 FLuc reporter, luciferase, 48 h; 340,000 tested, under 10 active; AID 2288, 2010;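 also: miR-21 action dims this reporter so a rising signal means less miR-21 action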
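HeLa cells stably expressing CMV-driven firefly luciferase with a downstream miR-21 binding sequence, endogenously expressing miR-21, were treated with titrations (up to about 40uM final) for 48 hours at 37 degree Celsius. Luciferase luminescence was read after lysis.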
A number is an active result; - = inactive; ? = inconclusive; . = no result given. Hits are enriched below; roughly 16% of the tested compounds scored in any of these assays. Unless noted, calls follow the shape of the dose curve; as a rule, active = well fitted curve in the direction sought with a large enough effect; inconclusive = small, poorly fitted or top-dose-only effect, or another doubt; inactive = no such curve, though single readings can be large; an effect the other way counts as inactive or inconclusive.

SMILES	DT40 TDP1 no CPT	uPA generation	TDP1 inh	TDP1 cell CPT	miR-21 act
CCc1ccc(C(=O)NCC2(c3ccccc3)CCOCC2)o1	-	-	.	-	.
CC(Sc1nc(-c2ccccc2)c(-c2ccccc2)[nH]1)C(=O)NCC1CCCO1 (stereo not drawn)	23µM	.	.	?	.
Cc1ccc(OC(C)C(=O)Nc2nonc2-c2ccc(Br)cc2)cc1C (stereo not drawn)	18.4µM	.	-	?	-
O=C(c1ccccc1F)N1CCN(c2ccc([N+](=O)[O-])c(NCC3CCCO3)c2)CC1 (stereo not drawn)	18.4µM	-	-	?	-
CC(=O)c1cc2c(cc1NC(=O)Cc1c(C)noc1C)OCO2	-	-	-	?	.
O=S(c1ccc2ccccc2c1)c1cnns1 (stereo not drawn)	2.6µM	-	-	1µM	-
COc1ccc(-c2coc3ccc(OC4OC(COC(C)=O)C(OC(C)=O)C(OC(C)=O)C4OC(C)=O)c(OC(C)=O)c3c2=O)cc1 (stereo not drawn)	8.41µM	.	-	?	.
Cc1ccc(C2N=C(Nc3nc4ccccc4o3)NC3=C2C(=O)CC(C)(C)C3)cc1 (stereo not drawn)	4.5µM	.	-	7.1µM	.
Cc1ccc(S(=O)(=O)N2C[C@H]3n4c(=O)ccc(=O)n4C[C@H](OC(=O)NCC4CCCCC4)[C@@]3(O)C2)cc1	3.7µM	.	.	2.6µM	.
CCC1(c2ccccc2)NC(=O)N(CC(=O)N(C)CC(=O)Nc2cccc(F)c2)C1=O (stereo not drawn)	-	-	-	-	-
COC(=O)c1ccc(NC(=O)CSc2cn(CC(=O)N3CCCCC3)c3ccccc23)cc1	?	.	-	21µM	?
CCOC(=O)c1ccc(NC(=O)CSc2nc(C)c(Cc3ccccc3)c(=O)[nH]2)cc1	-	.	-	?	-
COc1ccc(-c2ccc(S(=O)(=O)NCC3CCCO3)cc2)cc1 (stereo not drawn)	?	-	-	-	-
O=c1c(Cc2ccc(F)cc2)c(O)ccn1CCc1cnc[nH]1	-	-	-	-	-
COc1ccc(C2c3c(ncn(CCN4CCOCC4)c3=N)Oc3ccc4ccccc4c32)cc1 (stereo not drawn)	18.4µM	-	-	?	-
COc1cccc(-c2cc(C(=O)Nc3nc4ccccc4s3)c3ccccc3n2)c1	25.9µM	-	-	16.4µM	-
O=C1CC(=O)c2c1cccc2[N+](=O)[O-]	.	.	.	.	-
CCOC(=O)c1ccc(S(=O)(=O)N2CCC(C(=O)NCC3CCCCC3)CC2)cc1	-	-	-	-	.
CC(C)CN(C)c1nc(N)c(C(=O)N=C(N)N)nc1Cl	.	.	-	.	.
CCc1ccc(-c2cc(C)no2)cc1S(=O)(=O)N1CCN(c2cccc(Cl)c2)CC1	0.651µM	.	-	1.03µM	-
CCCCN1C(=O)NC2NC(=O)NC21 (stereo not drawn)	-	-	-	-	-
O=C(O/N=C\c1ccc(N2CCCCC2)c([N+](=O)[O-])c1)c1cccc(Cl)c1	?	-	-	-	-
Cc1nc(-c2ccc(C(=O)Nc3cccc(F)c3)cc2)cs1	?	-	.	-	-
COc1ccc(/C(C)=N/NC(=O)c2cccc(S(=O)(=O)N3CCCC3)c2)c(O)c1	2.9µM	-	.	5.2µM	.
CC(O)(c1ccc(F)c(F)c1)c1nc(-c2ccc3ccccc3c2)cs1 (stereo not drawn)	?	.	.	18µM	.
COc1cc2c(cc1OC)C(COc1ccc3c(C)cc(=O)oc3c1)N(C(=O)c1ccccc1F)CC2 (stereo not drawn)	20.6µM	.	-	?	-
Cc1ccc(CNC(=O)CSc2nc(C)cs2)cc1	-	-	-	-	-
Cc1ccc(-c2ccc(=O)n(CC(=O)Nc3ccc4c(c3)OCCO4)n2)cc1	-	-	-	-	-
CCN(CC)S(=O)(=O)c1ccc(Cl)c(NC(=O)CSc2nnc(-c3cccs3)o2)c1	?	-	-	?	-
